Bioassay records from PubChem BioAssay.
A selection: hits, their analogues and other compounds. The true share with any hit is near 18%.
DT40 TDP1 CPT: DT40-hTDP1 cell growth loss with CPT. chicken DT40 Tdp1-/-;hTDP1 cells + 20 nM CPT, ATP luminescence, 48 h. Potency, µM (titrated, usually from 46.2 µM), hits mostly inhibitors. 12% of 420,000 active; note: nearly all actives have a fitted effect of over 55% in size
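Chicken DT40 Tdp1-/- cells complemented with human TDP1, 400 cells/well, exposed to compounds plus 20 nM camptothecin for at least 48 h at 37 C; viability read as ATP content by CellTiter-Glo luminescence.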
IL1B secr inh: blocks inflammasome-driven IL-1 beta release; activity change, % at 57.5 µM; AID 743279; 4.7% of 360,000 active; THP-1 LPS/ATP IL-1B secretion, AlphaLISA, 16 h; hits give low values; in the data active = activity change below about -50%; inconclusive = mostly about -30% to -49%
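THP-1 cells pretreated 1 hr with compounds (up to 57.5 uM final), then stimulated with LPS (250 ng/mL final) plus ATP (1.25 mM final); secreted IL-1B measured by AlphaLISA after 16 hr, decreased signal indicating inhibition.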
HepG2 viability: counter-screen for TGF-b inhibitors: cytotoxicity in HepG2 cells | HepG2 CAGA-GFP viability, ATP luminescence, 18 h | Potency, µM (doses to about 46.1 µM), actives largely listed as cytotoxic | 0.76% of 410,000 active
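CellTiter-Glo luminescence gave cytotoxicity after 18 hours at 37 degrees C. The cells were HepG2 CAGA-GFP in 1% FBS DMEM, stimulated with 500 pg/mL TGF-beta after compound addition. %Activity was normalised to no-cell wells (complete cell-killing) and DMSO (no toxicity), and curves were fitted and classified.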
DT40 TDP1 no CPT: qHTS for Inhibitors of human tyrosyl-DNA phosphodiesterase 1 (TDP1): qHTS in cells in absence of CPT. Potency, µM (titrated, usually from 46.2 µM), usual class: inhibitors. 15% of 420,000 active. AID 686978, 2013. DT40 Tdp1-/- hTDP1 cells, no CPT, ATP luminescence, 48 h; note: nearly all actives have a fitted effect of over 55% in size
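Growth of hTDP1-complemented DT40 Tdp1-knockout cells is measured by ATP luminescence after at least 48 hr compound exposure at 37 °C, with DMSO substituting for the 20 nM CPT used in the parallel screen.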
TDP1 block: TDP1 (human) enzyme inhibition; recombinant TDP1, AlphaScreen DNA substrate cleavage; Potency, µM (series often up to 130 µM), most hits filed as inhibitors; 0.28% of 350,000 active; AID 485290; note: nearly all actives have a fitted effect of over 40% in size
Target sequence (Q9NUW8 whole entry, looked up): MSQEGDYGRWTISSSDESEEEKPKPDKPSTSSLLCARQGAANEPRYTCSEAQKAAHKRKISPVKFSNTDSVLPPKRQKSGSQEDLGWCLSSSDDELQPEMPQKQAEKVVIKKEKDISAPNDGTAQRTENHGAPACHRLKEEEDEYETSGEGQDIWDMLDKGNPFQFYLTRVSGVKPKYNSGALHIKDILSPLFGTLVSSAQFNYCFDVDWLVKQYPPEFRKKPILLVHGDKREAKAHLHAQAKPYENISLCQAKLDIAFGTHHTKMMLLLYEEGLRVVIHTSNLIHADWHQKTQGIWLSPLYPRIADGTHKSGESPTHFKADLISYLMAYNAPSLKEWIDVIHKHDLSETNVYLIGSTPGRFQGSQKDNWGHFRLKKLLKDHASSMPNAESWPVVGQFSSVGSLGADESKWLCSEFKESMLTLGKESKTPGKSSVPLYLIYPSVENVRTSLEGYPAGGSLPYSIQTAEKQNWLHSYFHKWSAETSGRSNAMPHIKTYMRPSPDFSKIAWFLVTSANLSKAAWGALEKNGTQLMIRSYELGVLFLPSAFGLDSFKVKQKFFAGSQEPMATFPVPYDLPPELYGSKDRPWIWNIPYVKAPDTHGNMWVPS
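Compounds were preincubated with Tdp1 (1 nM final) for 15 min at room temperature before substrate (15 nM final) started a 5 min reaction; beads (10 ug/ml final) were then added for 10 min before AlphaScreen detection.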
TGFb SMAD3 inh: blocks TGF-b signaling | HepG2 CAGA-GFP TGF-b/SMAD3 reporter, GFP fluorescence, 18 h; TGF-beta stimulated, 500 pg/mL final | Potency, µM (highest dose often 46.1 µM), actives largely listed as inhibitors | 1.2% of 410,000 active | AID 588855; note: nearly all actives have a fitted effect of over 65% in size
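Inhibition of TGF-beta-driven CAGA-GFP reporter expression in HEPG2 cells is measured by cellular GFP fluorescence after 18 h stimulation with 500 pg/mL recombinant TGF-beta in 1% FBS medium at 37 degrees C.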
Numbers stand for hits; [ ] = dose if it differs, or a comment. Unless noted, calls come from the whole dose curve; as a rule, active = well fitted curve in the direction sought with a large enough effect; inconclusive = small, poorly fitted or top-dose-only effect, or another doubt; inactive = no such curve, though single readings can be large; an effect the other way counts as inactive or inconclusive.

What do the screens show for `O=C(COc1ccc(Cl)cc1)N1CCN(C/C=C/c2ccccc2)CC1`?
DT40 TDP1 CPT: inconclusive; IL1B secr inh: -75; HepG2 viability: inactive; DT40 TDP1 no CPT: inconclusive; TDP1 block: inactive; TGFb SMAD3 inh: inactive

Results for C[C@H]1CC[C@]2(NC1)O[C@H]1C[C@H]3[C@@H]4CC[C@H]5C[C@@H](O[C@@H]6O[C@H](CO)[C@H](O[C@@H]7O[C@H](CO)[C@@H](O)[C@H](O[C@@H]8OC[C@@H](O)[C@H](O)[C@H]8O)[C@H]7O[C@@H]7O[C@H](CO)[C@@H](O)[C@H](O)[C@H]7O)[C@H](O)[C@H]6O)CC[C@]5(C)[C@H]4CC[C@]3(C)[C@H]1[C@@H]2C ?
DT40 TDP1 CPT: 1.9µM; DT40 TDP1 no CPT: 1.7µM

What do the screens show for `C#CCC(Cc1cnc2nc(N)nc(N)c2n1)c1ccc(C(=O)N[C@@H](CCC(=O)O)C(=O)O)cc1` (stereo partly specified)?
DT40 TDP1 CPT: 0.034µM; DT40 TDP1 no CPT: 0.024µM

What do the screens show for `Cc1ccccc1NC(=O)CCl`?
DT40 TDP1 CPT: 18µM; IL1B secr inh: -86; HepG2 viability: inactive; DT40 TDP1 no CPT: 23µM; TGFb SMAD3 inh: inconclusive

What do the screens show for `Cc1cnc(C)c(Nc2nc(C(N)Cc3ccc(C(F)(F)F)cc3)cs2)n1` (stereo unspecified)?
DT40 TDP1 CPT: 12µM; IL1B secr inh: inconclusive; HepG2 viability: inactive; DT40 TDP1 no CPT: 12µM; TGFb SMAD3 inh: inconclusive

Results for O=c1c2ccccc2nc(-c2ccco2)n1-c1ccc(Br)cc1 ?
DT40 TDP1 CPT: 12µM; IL1B secr inh: inactive; HepG2 viability: inactive; DT40 TDP1 no CPT: 16µM; TGFb SMAD3 inh: inactive

How did CCOc1ccc(NC(=O)c2c(C)nn(Cc3ccccc3)c2Cl)cc1 do in these assays?
DT40 TDP1 CPT: inactive; IL1B secr inh: inactive; HepG2 viability: inactive; DT40 TDP1 no CPT: inactive; TDP1 block: inactive; TGFb SMAD3 inh: inactive

What do the screens show for `Cc1cccc(NC(=O)N[C@@H]2N=C(c3ccccc3)c3ccccc3N(CC(=O)c3ccccc3C)C2=O)c1`?
TDP1 block: inactive

What do the screens show for `CCC1CN2CCC1CC2C(O)c1ccnc2ccc(OC)cc12` (stereo unspecified)?
DT40 TDP1 CPT: inconclusive; DT40 TDP1 no CPT: inconclusive; TDP1 block: inactive

How did Cc1cc(C)n2c(Nc3ccc4c(c3)OCCO4)c(-c3cc4ccccc4o3)nc2n1 do in these assays?
DT40 TDP1 CPT: inconclusive; IL1B secr inh: inactive; DT40 TDP1 no CPT: 21µM

What do the screens show for `CCOc1ccc(NC(=O)Cn2c(=O)oc3cc(S(=O)(=O)N4CCCCCC4)ccc32)cc1`?
DT40 TDP1 CPT: 21µM; HepG2 viability: inactive; DT40 TDP1 no CPT: 21µM; TDP1 block: inactive; TGFb SMAD3 inh: inactive

What do the screens show for `C=C[C@@H]1C[C@@]1(C)[C@@H](NP(=O)(c1ccccc1)c1ccccc1)c1ccccc1`?
DT40 TDP1 CPT: inconclusive; IL1B secr inh: inactive; HepG2 viability: inactive; DT40 TDP1 no CPT: 15µM; TDP1 block: inactive; TGFb SMAD3 inh: inconclusive

What do the screens show for `O=C(Cn1c(=O)oc2cc(S(=O)(=O)N3CCCCC3)ccc21)N1CCCCC1`?
DT40 TDP1 CPT: inactive; IL1B secr inh: inactive; HepG2 viability: inactive; DT40 TDP1 no CPT: inactive; TDP1 block: inactive; TGFb SMAD3 inh: inactive

How did CCCCn1c(N)c(N(CCOC)C(=O)CCCn2c(=O)oc3ccccc32)c(=O)[nH]c1=O do in these assays?
DT40 TDP1 CPT: inactive; IL1B secr inh: inactive; HepG2 viability: inactive; DT40 TDP1 no CPT: inactive; TGFb SMAD3 inh: inactive

Results for CCCCOc1ccc(C(=O)NCCc2csc(-c3ccc(OC)cc3)n2)cc1 ?
DT40 TDP1 CPT: 4.6µM; HepG2 viability: inactive; DT40 TDP1 no CPT: 4.1µM; TDP1 block: inactive; TGFb SMAD3 inh: inconclusive

Results for O=C(CCC1CCCN(Cc2cccc3c2OCO3)C1)NCc1ccc(F)c(F)c1 (stereo unspecified) ?
DT40 TDP1 CPT: inconclusive; IL1B secr inh: inactive; HepG2 viability: inactive; DT40 TDP1 no CPT: inconclusive; TDP1 block: inactive; TGFb SMAD3 inh: inactive

How did O=P(O)(O)C(Cl)(Cl)P(=O)(O)O do in these assays?
DT40 TDP1 CPT: inactive; DT40 TDP1 no CPT: inactive; TDP1 block: inactive

How did COc1ccccc1-n1c(-c2ccc(C)cc2)nc2ccccc2c1=O do in these assays?
DT40 TDP1 CPT: inconclusive; IL1B secr inh: inactive; HepG2 viability: inactive; DT40 TDP1 no CPT: 12µM; TGFb SMAD3 inh: inactive

Results for CC1Cc2ccccc2N1Cc1cccc(S(=O)(=O)N(C)C)c1 (stereo unspecified) ?
DT40 TDP1 CPT: inconclusive; IL1B secr inh: inactive; HepG2 viability: inactive; DT40 TDP1 no CPT: inconclusive; TGFb SMAD3 inh: inactive

What do the screens show for `c1ccc(SSc2ccccc2)cc1`?
DT40 TDP1 CPT: 12µM; IL1B secr inh: -101; HepG2 viability: inactive; DT40 TDP1 no CPT: 12µM; TDP1 block: inactive; TGFb SMAD3 inh: inactive

Results for CCOc1ccc(N=Cc2c(O)n(CCc3ccc(OC)c(OC)c3)c(=O)[nH]c2=O)cc1 ?
DT40 TDP1 CPT: inconclusive; IL1B secr inh: inactive; HepG2 viability: inactive; DT40 TDP1 no CPT: 16µM; TDP1 block: inactive; TGFb SMAD3 inh: inactive

What do the screens show for `Cc1cccnc1-n1c(-c2ccccc2)nc2ccccc2c1=O`?
DT40 TDP1 CPT: 13µM; IL1B secr inh: inactive; HepG2 viability: inactive; DT40 TDP1 no CPT: 13µM; TDP1 block: inactive; TGFb SMAD3 inh: inactive

How did CC(C)CCNc1nnnc2c1sc1nc(N3CCOCC3)c3c(c12)CC(C)(C)SC3 do in these assays?
DT40 TDP1 CPT: 23µM; IL1B secr inh: inactive; HepG2 viability: inactive; DT40 TDP1 no CPT: 18µM; TDP1 block: inactive; TGFb SMAD3 inh: inactive

What do the screens show for `CNC(C)[C@H](O)c1ccccc1` (stereo partly specified)?
DT40 TDP1 CPT: inactive; DT40 TDP1 no CPT: inactive; TDP1 block: inactive

What do the screens show for `O=C(Nc1ccc2nc(-c3cccs3)c(-c3cccs3)nc2c1)NC1CC1`?
DT40 TDP1 CPT: inconclusive; IL1B secr inh: inconclusive; HepG2 viability: inactive; DT40 TDP1 no CPT: 18µM; TDP1 block: inactive; TGFb SMAD3 inh: inactive

What do the screens show for `NCCCC[C@H](N[C@@H](CCc1ccccc1)C(=O)O)C(=O)N1CCC[C@H]1C(=O)O`?
DT40 TDP1 CPT: inactive; IL1B secr inh: inactive; HepG2 viability: inactive; DT40 TDP1 no CPT: inconclusive; TDP1 block: inactive[21 µM]; TGFb SMAD3 inh: inactive
